The target of experiment [1] is Cellular tumor antigen p53 (Homo sapiens) (UniProt P04637). Description: Primary qHTS for small molecule compounds that upregulate eGFP-tagged delta133p53alpha (in N-terminal) cells. (AID 2060322). Further: nearly all actives have a fitted effect of over 75% in size. Further: potency means the concentration at half of the fitted maximal effect.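 On activation: series mostly up to about 56 µM; 0% = DMSO vehicle and 100% = reference activator.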 Conditions: NCI-H358 eGFP-delta133p53alpha fluorescence, 24 h; activation: stronger effect = higher value. The gist of the method: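 NCI-H358 cells pre-induced 24 h with 10 ng/ml doxycycline to express N-terminal eGFP-delta133p53alpha, then dosed 24 h at 37C without doxycycline; fixed, Hoechst-stained, GFP intensity by laser scanning cytometry, normalized to DMSO (0%) and 57.5 uM 5-azacytidine (100%).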
Cellular tumor antigen p53 (Homo sapiens), sequence (P04637 whole entry, looked up): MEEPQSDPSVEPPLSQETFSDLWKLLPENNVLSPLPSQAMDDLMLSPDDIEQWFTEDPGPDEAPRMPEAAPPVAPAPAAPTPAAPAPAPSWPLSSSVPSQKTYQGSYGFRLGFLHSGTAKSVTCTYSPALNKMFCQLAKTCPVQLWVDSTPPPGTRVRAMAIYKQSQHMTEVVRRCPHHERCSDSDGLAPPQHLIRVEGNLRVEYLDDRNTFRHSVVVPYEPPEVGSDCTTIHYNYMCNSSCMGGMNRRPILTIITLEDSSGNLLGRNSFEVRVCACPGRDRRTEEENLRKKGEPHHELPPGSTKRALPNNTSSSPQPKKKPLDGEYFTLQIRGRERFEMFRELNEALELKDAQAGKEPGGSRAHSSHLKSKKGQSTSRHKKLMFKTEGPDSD

In experiment [2] the target is Aldehyde dehydrogenase, mitochondrial (Homo sapiens) (UniProt P05091). Description: qHTS for Inhibitors of the Aldehyde Dehydrogenase Family (ALDH2) Primary screen (AID 2061308).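 Further: plate controls were vehicle for no effect and reference inhibitor for full effect; nearly all actives have a fitted effect of over 55% in size.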
In experiment [3] the target is Retinaldehyde dehydrogenase 3 (Homo sapiens) (UniProt P47895). The experiment is described as follows: qHTS for Inhibitors of the Aldehyde Dehydrogenase Family (ALDH1A3) Primary screen (AID 2061315).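 Further: plate controls were DMSO vehicle for no effect and reference inhibitor for full effect.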
A short description of experiment [4]: BET inhibitor-based combinations targeting novel dependencies in MECOM-rearranged (r) AML: SET-2 cell line (AID 2202231). Further: nearly all actives have a fitted effect of over 35% in size. Further: potency means the concentration at half of the fitted maximal effect.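 On viability: plate controls were DMSO treated cells for no effect and wells without cells for full effect.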 Conditions: SET-2 AML cells viability, CellTiter-Glo luminescence, 48 h; viability: stronger effect = lower value, concentration not given here. The method in brief: (§1)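 Here, 11-point titrations of each agent were applied to 500 seeded cells and incubated 48 hr; CellTiter-Glo signal, scaled against DMSO and empty wells, was integrated as AUC, then Z-scored within the individual line.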

The nature of experiment [5]: BET inhibitor-based combinations targeting novel dependencies in MECOM-rearranged (r) AML: OCI-AML3 cell line (AID 2202232). Further: nearly all actives have a fitted effect of over 35% in size. Further: potency means the concentration at half of the fitted maximal effect. The settings on record: Potency: OCI-AML3 viability. The gist of the method: as §1
A short description of experiment [6]: BET inhibitor-based combinations targeting novel dependencies in MECOM-rearranged (r) AML: MV-4-11 cell line (AID 2202233). Further: nearly all actives have a fitted effect of over 45% in size. Further: potency means the concentration at half of the fitted maximal effect. The method in brief:
(§2)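 Normalized to DMSO and empty-well controls, the luminescence data from CellTiter-Glo after 48 hr drug exposure were fitted across 11 concentrations. Reported metrics are area under the dose-response curve and its Z-transformed form.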

Experiment [7] can be described thus: BET inhibitor-based combinations targeting novel dependencies in MECOM-rearranged (r) AML: HNT-34 cell line (AID 2202234). Further: nearly all actives have a fitted effect of over 35% in size. Further: potency means the concentration at half of the fitted maximal effect. The gist of the method: as §2
Experiment [8] can be described thus: BET inhibitor-based combinations targeting novel dependencies in MECOM-rearranged (r) AML: UCSD-AML1 cell line (AID 2202235). Further: nearly all actives have a fitted effect of over 40% in size. Further: potency means the concentration at half of the fitted maximal effect. The method in brief:
as §2

Experiment [9] in a line: BET inhibitor-based combinations targeting novel dependencies in MECOM-rearranged (r) AML: AML-191 cell line (AID 2202236; further: potency means the concentration at half of the fitted maximal effect; nearly all actives have a fitted effect of over 35% in size). The method in brief:
as §1

In experiment [10] the target is Aldehyde dehydrogenase 1A1 (Homo sapiens) (UniProt P00352). The experiment is described as follows: qHTS for Inhibitors of the Aldehyde Dehydrogenase Family (ALDH1A1) Confirmatory screens (AID 2061316). Further: on the % scale 0 is the no-effect control and ±100 the full control effect; nearly all actives have a fitted effect of over 65% in size.
A short description of experiment [11]: BET inhibitor-based combinations targeting novel dependencies in MECOM-rearranged (r) AML: AML-194 cell line (AID 2202237; further: potency means the concentration at half of the fitted maximal effect; nearly all actives have a fitted effect of over 40% in size). The gist of the method: as §1

Structures are written as SMILES. Several values for one entry are separate records, joined by “and”; a condition that tells them apart may be missing. Equal values may be shown once. Results filed as inconclusive are left out. Activity calls are given as the source filed them. The call rests on the fitted dose curve; in most records, active means well fitted curve in the direction sought with a large enough effect; inconclusive means small, poorly fitted or top-dose-only effect, or another doubt; inactive means no such curve, though single readings can be large; an effect the other way counts as inactive or inconclusive.

In the case of `CC(C)(O)/C=C1/C(=O)C(C)(C)C(=O)C(C)(C)C1(O)O[C@@H]1O[C@H](COC(=O)c2cc(O)c(O)c(O)c2)[C@@H](O)[C@H](O)[C@H]1O` (stereo not given in full), in experiment [1], the activation was 0.763% (inactive). Further, the Potency result in experiment [2] and in experiment [3] was “inactive” in each case.

In the case of `CC(=O)N1CCN(Cc2ccc([C@H](C)Nc3nccc(N4C(=O)OC[C@@H]4C(C)C)n3)cc2)CC1`, the activation in experiment [1] is -16.1% (inactive). Also, the Potency entry in experiment [2] and in [3] was “inactive” in each case.

As to `O=C(NCc1cccc(O)c1)Nc1nc(-c2ccncc2)cs1`, the activation in experiment [1] was 6.25% (inactive). The Potency entry in experiment [2] and in experiment [3] was “inactive” in each case. For the same compound, the viability in experiment [4] is 92.2% (inactive). The Potency in [5] was 14800 nM (active).

For `COC(=O)Nc1ccc(-c2nc(N3CCOCC3)c3cnn(C4CCN(Cc5cccnc5)CC4)c3n2)cc1`, in experiment [1], the activation is 9.82% (inactive). In addition, the Potency entry in experiment [2] and in experiment [3] was “inactive” each time. The Potency in experiment [4] was 2630 nM (active); in experiment [5] it was 2630 nM (active); in experiment [6], 1320 nM (active); in experiment [7], 1180 nM (active); in [8], 525 nM (active); in experiment [9], 1860 nM (active).

Regarding `COc1cc2c(cc1O)CC(O)(CO)C(CO)C2c1ccc(OC2OC(CO)C(O)C(O)C2O)c(OC)c1` (stereo not given), the activation in experiment [1] is -31.3% (inactive). Further, the Potency entry in experiment [2] and in experiment [3] was “inactive” throughout.

In the case of `C=CC(C)(CC/C=C(\C)C(=O)OC)OC1OC(COC(=O)CC(C)(O)CC(=O)O)C(OC2OC(CO)C(O)C(O)C2O)C(O)C1O` (stereo not given), the activation in experiment [1] is -11.5% (inactive). Besides, the Potency result in experiment [2] and in experiment [3] was “inactive” in each case.

For the compound `Nc1ccc(-c2ccc3ncc4ccc(=O)n(-c5cccc(C(F)(F)F)c5)c4c3c2)cn1`, the activation in experiment [1] is 6.6% (inactive). The Potency entry in experiment [2] and in experiment [3] was “inactive” each time. The Potency in experiment [4] was 105 nM (active); in [5], 166 nM (active); in experiment [6], 83.3 nM (active); in [7], 59 nM (active); in experiment [8], 26.3 nM (active); in [9], 52.5 nM (active).

With `CCC(O)C(C)C1CCC(C(C)C(=O)O)O1` (stereo not given), the activation in experiment [1] was 13.4% (inactive). Further, the Potency result in experiment [2], in experiment [3] and in experiment [10] was “inactive” throughout.

Take `Cc1nnsc1C(=O)Nc1ccc(-n2nc(C(F)(F)F)cc2C(F)(F)F)cc1`: the activation in [1] is 1.43% (inactive). Besides, the Potency result in experiment [2] and in [3] was “inactive” each time.

In the case of `O=C(Nc1ccc(-c2ccnc(Nc3ccc(N4CCOCC4)cc3)n2)cc1)C1CCCN1` (stereo not given), in [1], the activation is -5.36% (inactive). Also, the Potency entry in experiment [2] and in [3] was “inactive” throughout. The Potency in experiment [4] is 9340 nM (active); in experiment [5], 16600 nM (active); in [6], 2350 nM (active); in experiment [7], 5900 nM (active); in experiment [8], 1660 nM (active).

As for `COc1c(OCCCN2CCOCC2)ccc2c3n(c(=NC(=O)c4cnc(N)nc4)nc12)CCN3`, in [1], the activation was 8.4% (inactive) and -29.5% (inactive). In addition, the activity change, negative = inhibition in experiment [2] is -4.59% [at 11.2 µM] (inactive); in experiment [3], 13.9% [at 11.2 µM] (inactive). The Potency in experiment [4] is 1080 nM (active); in experiment [5], 34 nM (active); in experiment [6], 85.5 nM (active); in experiment [7], 959 nM (active); in experiment [8] it was 42.8 nM (active).

As for `CC(C)(C)c1nc(-c2cccc(NS(=O)(=O)c3c(F)cccc3F)c2F)c(-c2ccnc(N)n2)s1`, the Potency in experiment [1] is 26.9 µM (active). Moreover, the Potency entry in [2] and in experiment [3] was “inactive” each time. Further, in [4], the viability was 98% (inactive).

On to `Cc1nc(-c2cccnc2)sc1C(=O)Nc1ccccc1-c1cn2c(CN3CCOCC3)csc2n1`, for which the activation in experiment [1] was 17.9% (inactive). Further, the Potency entry in experiment [2], in [3], in experiment [5], in [6], in experiment [7] and in experiment [8] was “inactive” in each case. Besides, the viability in experiment [4] is 115% (inactive).

Regarding `C=C(CCO[C@@H]1O[C@H](CO)[C@@H](O)[C@H](O)[C@H]1O)C(=O)O`, in [1], the activation is -22.3% (inactive). The Potency result in [2] and in experiment [3] was “inactive” each time.

For `CCn1nnc2c(N3CCOCC3)nc(-c3ccc(NC(=O)Nc4ccc(C(=O)N5CCN(C)CC5)cc4)cc3)nc21`, in [1], the activation was 37.4% (inactive) and 20.5% (inactive). Further, the Potency result in [2] and in [3] was “inactive” throughout. Also, the Potency is 1860 nM (active) in experiment [4]; 263 nM (active) in [5]; 166 nM (active) in experiment [6]; 148 nM (active) in [7]; 186 nM (active) in experiment [8].

As for `CCC[C@@H]1C[C@@H](C(=O)N[C@@H]([C@H]2O[C@H](SC)[C@H](O)[C@@H](O)[C@@H]2O)[C@@H](C)O)N(C)C1`, the activation in experiment [1] was 7% (inactive). The Potency result in experiment [2] and in experiment [3] was “inactive” throughout.

Take `CC(C)/C=C1\NC(=O)C(C(C)C)n2c1nc1c(c2=O)C=CC=CO1` (stereo not given): the activation in [1] is -7.63% (inactive). For the same compound, the Potency result in [2] and in experiment [3] was “inactive” in each case.

`C#Cc1cccc(Nc2ncnc3cc(OC)c(OCCCCCCC(=O)NO)cc23)c1`: the Potency was 8.63 µM (active) and 5.36 µM (active) and 544 nM (active) in experiment [1]; 1480 nM (active) in experiment [4]; 1050 nM (active) in [5]; 296 nM (active) in [6]; 934 nM (active) in experiment [7]; 1180 nM (active) in experiment [8]. In addition, the Potency in [9] was 1050 nM (active); in [11], 2090 nM (active). Moreover, the Potency entry in [2] and in [3] was “inactive” each time.

Turning to `C=C1[C@H](OC(C)=O)[C@H]2[C@@H](OC(C)=O)C(C)C[C@]2(OC(C)=O)C(=O)[C@H](C)/C=C/C(C)(C)C(=O)[C@H](OC(=O)C(C)C)[C@H]1OC(C)=O` (stereo not given in full), in experiment [1], the activation was -13.7% (inactive). For the same compound, the Potency entry in [2] and in experiment [3] was “inactive” in each case.

For the origin of these results see PubChem BioAssay (NCATS).
